# The list is not random: actives were taken first. Their share in the collection is about 2.4%.
# HSF1 inh: HSF1 inhibitors in luciferase reporter cells, primary screen, cell-based, NIH3T3, luminescence; AID 2098, 2009; activity change, negative = inhibition, % at 7.5 µM (by protocol); NIH3T3-HGL HSE-luciferase, MG132-induced, luminescence 8 h; hits give low values; 300,000 compounds, 0.77% hits;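 active = more than half of replicate wells show activity change below -50%, luminescence cut by over half; inconclusive = some wells, but at most half, below -50%; inactive = no replicate well below -50%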;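 also: luciferase reports HSF-1 transcriptional activity via heat shock element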
# TLR9-MyD88 block: inhibitors of TLR9-MyD88 association in cells, primary screen, cell-based, CHO, BLA complementation, fluorescence; Toll-like receptor 9 (Homo sapiens) + Myeloid differentiation primary response protein …; CCF4 FRET ratio; inhibition, % at 4.98 µM; 340,000 compounds, 0.21% hits;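 active = inhibition above the mean over all tested compounds plus 3 SD, cut at about 21% in these data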
# NOD2-RIPK2 inh: NOD2-RIPK2 binding disruptors in cells, primary screen, fluorescence, CHO cells, BLA complementation; 360,000 compounds, 0.38% hits; CCF4 ratio; inhibition, % at 4.98 µM; in the data active = inhibition above about 21%
# Target sequence (O43353 whole entry, looked up): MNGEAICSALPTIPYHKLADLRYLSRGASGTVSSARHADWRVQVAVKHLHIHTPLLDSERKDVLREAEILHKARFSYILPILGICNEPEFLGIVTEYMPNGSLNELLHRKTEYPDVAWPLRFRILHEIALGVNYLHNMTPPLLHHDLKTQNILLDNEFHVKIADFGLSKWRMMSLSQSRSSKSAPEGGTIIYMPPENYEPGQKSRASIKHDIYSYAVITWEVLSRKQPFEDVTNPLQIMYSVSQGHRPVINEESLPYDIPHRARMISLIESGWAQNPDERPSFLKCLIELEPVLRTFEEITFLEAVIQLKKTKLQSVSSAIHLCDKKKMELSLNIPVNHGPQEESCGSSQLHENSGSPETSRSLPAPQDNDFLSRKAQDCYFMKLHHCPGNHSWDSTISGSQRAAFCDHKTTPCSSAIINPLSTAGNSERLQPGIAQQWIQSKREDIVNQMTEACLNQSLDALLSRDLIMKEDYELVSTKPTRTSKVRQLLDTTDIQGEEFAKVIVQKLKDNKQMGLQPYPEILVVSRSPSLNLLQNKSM
# HSF-1 act: HSF-1 activators, primary screen, NIH3T3-HGL cells, MG132 stress, luminescence, single point. NIH3T3-HGL HSF-1 luciferase reporter, 8 h; 100% = twice DMSO control signal. activation, % at 9 µM. 300,000 compounds, 1.7% hits. AID 504408, 2011;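 active = mean replicate activation of at least 50% with a set share of replicates each reaching 50%; inconclusive = only one of those two conditions met; inactive = mean below 50% and too few replicates reaching it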
# TLR4 MyD88 comp: inhibitors of TLR4-MyD88 association in cells, primary screen, cell-based, HeLa CL3-4, BLA complementation, FRET ratio; Toll-like receptor 4 (Homo sapiens) + Myeloid differentiation primary response protein …; HeLa CL3-4 TLR4/MyD88 BLA complementation; inhibition, % at 8.4 µM; 200,000 compounds, 0.18% hits; in the data active = inhibition above about 25%
# NOD2-RIPK2 conf: NOD2-RIPK2 binding disruptors, retest, confirmation, fluorescence, CHO cells, BLA complementation, triplicate | shares compounds with NOD2-RIPK2 inh | CCF4 FRET | inhibition, % at 4.98 µM | 1,200 compounds, 70% hits;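 active = mean inhibition across replicates above a set limit taken from the earlier primary screen, cut at about 21% in these data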
# BLA counter: counter-screen for NOD2-RIPK2 interaction inhibitors: BLA reporter; CHO BLA reporter, CCF4 FRET ratio, counterscreen; inhibition, % at 4.98 µM; AID 624371; 1,200 compounds, 57% hits; shares compounds with NOD2-RIPK2 inh;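 active = mean inhibition above the low-control mean inhibition plus three low-control SD, cut at about 11% in these data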
# Hits are given with their value; i = inactive; ? = inconclusive; nt = no result shown.
SMILES,HSF1 inh,TLR9-MyD88 block,NOD2-RIPK2 inh,HSF-1 act,TLR4 MyD88 comp,NOD2-RIPK2 conf,BLA counter
COc1ccc(C(C)NC(=O)C2CCN(CCCc3ccccc3)CC2)cc1OC (centres undefined),nt,nt,i,nt,nt,nt,nt
CC(C)[C@H](NC(=O)OC(C)(C)C)c1nnc(S(=O)(=O)Cc2c(F)cccc2Cl)o1,i,i,68.6,i,nt,69.7,i
Cc1cc(C)cc(C(=O)NCC(=O)NNC(=O)CSc2ccccc2F)c1,nt,i,i,nt,nt,nt,nt
O=C(CN1CCN(S(=O)(=O)c2ccc(Br)cc2)CC1)N/N=C/c1ccc(Cl)c([N+](=O)[O-])c1,i,i,33.1,i,i,31.8,i
CN1Cc2c(N3CCOCC3)nc3sc(C(=O)c4ccc(Br)cc4)c(N)c3c2CC1(C)C,i,nt,24.4,i,nt,29.4,29.6
COc1ccc(C(C)(O)c2nc(-c3cccs3)cs2)cc1 (centres undefined),nt,nt,i,nt,nt,nt,nt
COc1cc(/C=N/NC(=O)c2cccc([N+](=O)[O-])c2)ccc1OCc1ccccc1,i,i,i,i,i,nt,nt
COC(CNC(=O)C1CCCN1C(=O)OCc1ccccc1)OC (centres undefined),i,i,i,i,i,nt,nt
CCC1CCCCN1C(=O)c1cc(-c2ccc(Cl)c(Cl)c2)on1 (centres undefined),i,i,i,i,i,nt,nt
FC(F)(F)c1ccc(-n2cnc3ccccc32)nc1,i,i,i,i,nt,nt,nt
O=C(O)C1C2CCC(O2)C1C(=O)Nc1ccc(F)cc1 (centres undefined),i,i,i,i,i,nt,nt
COc1cc(NC(=O)Cn2c(C)cc3ccccc3c2=O)cc(OC)c1OC,i,i,32.2,i,i,i,i
O=C(c1ccc(Br)cc1)C(CN1CCOCC1)c1ccccc1 (centres undefined),i,i,25.6,i,nt,26.7,i
CN1CCN(c2ccc([N+](=O)[O-])cc2C(=O)N2CCOCC2)CC1,i,i,i,i,i,nt,nt
CC[C@@H](C)[C@H](NC(=O)OC(C)(C)C)c1nnc(S(=O)(=O)Cc2cc(C)ccc2C)o1,-66.4,i,59.2,i,i,52.5,i
CCOC(=O)c1c(C)[nH]c(C(=O)N2CCc3cc(OC)c(OC)cc3C2)c1C,i,i,i,i,nt,nt,nt
COC(=O)c1ccc(-c2nc(CN3CCN(C(=O)c4ccco4)CC3)c(C)o2)cc1,nt,i,i,nt,nt,nt,nt
Cc1ccc(NC(=O)Cn2ncc(Cl)c(Cl)c2=O)cc1S(=O)(=O)N1CCCCC1,nt,i,34.2,nt,nt,43.0,10.5
CC(c1ccccc1)n1c(CCCO)nc2ccccc21 (centres undefined),i,i,23.9,i,nt,i,i
CCCS(=O)(=O)N1CCC(C(=O)NCCCN(CC)c2cccc(C)c2)CC1,nt,i,i,nt,i,nt,nt
CC1=C(C(=O)N(C)C)CC(CC(=O)NC2CCCC2)C(=O)N1Cc1ccc(F)cc1 (centres undefined),nt,i,i,nt,nt,nt,nt
CCOc1ccccc1CN1CCNC(=O)C1CC(=O)N(C)Cc1cnccn1 (centres undefined),i,i,i,i,nt,nt,nt
O=C(Cn1ncc(Cl)c(Cl)c1=O)NCC1CCCCC1,nt,i,21.4,nt,i,29.1,i
CCNC(=O)C1CCCN(C(=O)c2ccc(-c3ccccc3)cc2)CC1 (centres undefined),nt,nt,i,nt,nt,nt,nt
CCOC(=O)/C=C/S(=O)(=O)c1ccc(NC(C)=O)cc1,i,22.7,22.0,i,i,54.2,21.4
SMILES,HSF1 inh,TLR9-MyD88 block,NOD2-RIPK2 inh,HSF-1 act,TLR4 MyD88 comp,NOD2-RIPK2 conf,BLA counter
CCNc1nc(NCC)n2c(SCC(=O)Nc3ccccc3)nnc2n1,i,i,i,i,i,nt,nt
CC1=C(CO)C(=O)OC([C@@H](C)C2CC[C@H]3C4C[C@H]5O[C@]56[C@@H](O)C=CC(=O)[C@]6(C)C4CC[C@]23C)C1 (some centres undefined),i,i,46.9,64.1,nt,62.6,i
O=C(NCc1cccnc1)/C(=C\c1ccc(-c2cccc(Cl)c2)o1)S(=O)(=O)c1ccccc1,i,i,35.1,i,i,47.6,i
Cc1ccc(NC(=O)CN(C)CC(=O)N(CC(C)C)c2c(N)n(CC(C)C)c(=O)[nH]c2=O)c(C)c1,nt,i,i,nt,nt,nt,nt
CCOC(=O)c1c(NC(=O)CSc2nccn2C)sc(C(=O)NC)c1C,i,i,i,i,nt,nt,nt
Cc1[nH]c(=S)c(C#N)c2c1CCCC2,i,i,27.2,i,i,i,i
CN(C)CC(C(=O)c1ccccc1)c1ccccc1 (centres undefined),i,i,23.2,i,i,i,i
O=C(/C=C/c1cccc([N+](=O)[O-])c1)NC(=S)Nc1ccccc1C(=O)O,nt,nt,nt,nt,i,nt,nt
COc1ccc(CCN2C(=O)C=CC2=O)cc1OC,nt,i,43.1,nt,nt,50.9,12.4
C=CCN1C(=O)C(Cc2ccc(Br)cc2)S/C1=N\N=C\c1ccco1 (centres undefined),i,i,i,i,i,nt,nt
NS(=O)(=O)c1ccc(NS(=O)(=O)c2ccc(NC(=O)c3ccc(-c4ccccc4)cc3)cc2)cc1,i,i,23.7,i,i,22.8,27.6
CCOC(=O)c1ccccc1NC(=O)COC(=O)C(CCSC)NC(=O)COc1ccccc1 (centres undefined),i,i,i,i,nt,nt,nt
Nc1c(C(=O)Nc2ccccc2)sc2nc3c(c(-c4ccco4)c12)CCC3,i,i,i,i,i,nt,nt
COc1ccc(-c2csc(-c3cc4ccccc4oc3=N)n2)cc1,i,i,31.1,i,i,i,22.7
Cc1ccc(S(=O)(=O)Oc2ccccc2/C=N/NC(N)=S)cc1,i,i,24.2,i,i,i,i
Cc1ccccc1CS(=O)(=O)c1nnc([C@H](CC(C)C)NC(=O)OC(C)(C)C)o1,i,i,25.5,107.4,i,42.4,i
COc1ccccc1N1CCN(C2CCCN(C(=O)CCc3cnn(C)c3)C2)CC1 (centres undefined),i,i,i,i,nt,nt,nt
O=C(C#Cc1cccc([N+](=O)[O-])c1)c1ccccc1,i,i,27.2,96.7,i,77.1,17.0
CS(=O)(=O)c1nc(-c2ccc(Br)cc2)cc(-c2ccccc2)c1C#N,i,i,i,i,i,nt,nt
COc1ccc(/C=C2/Sc3ccc(C(=O)NCCN4CCCCCC4)cc3NC2=O)cc1,i,i,23.6,i,nt,i,i
O=C(NCc1cccnc1)/C(=C/c1ccc(-c2cccc(Cl)c2)o1)S(=O)(=O)c1ccccc1,i,i,i,?,i,nt,nt
Cc1ccc2cc(/C=N/Nc3nc4ccccc4[nH]3)c(Cl)nc2c1,i,i,i,i,i,nt,nt
COc1cc(OC)c(OC)cc1/C=C/C(=O)c1ccc(NS(=O)(=O)c2ccc(C)cc2)cc1,i,i,34.4,i,i,33.5,39.8
Cc1ccnc(NC(=O)c2cnc(Cl)c(Cl)c2)c1,i,i,i,i,nt,nt,nt
CC1(C)Cc2c(sc3nc(-c4cc5ccccc5o4)n(N)c(=O)c23)CO1,i,i,23.5,i,i,i,i
Cc1cccc(CS(=O)(=O)c2ncc(Cl)c(C(=O)NCc3ccc4c(c3)OCO4)n2)c1,i,i,38.6,317.2,nt,42.1,i
O=C(NCCCN1CCCC1)c1[nH]c(C(F)(F)F)nc1-c1ccccc1,nt,nt,i,nt,nt,nt,nt
